Most compounds without a hit are left out; they make up all but 2.4% or so of the library.
D2 PAM-1: positive allosteric modulators of human D2 dopamine receptor | 340,000 tested, 0.34% active | HEK293 T-REx D2, calcium flux, EC20 dopamine potentiation | P14416 | AID 485347 | potentiation, % at 10 µM;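 active = potentiation over 3 SD above the plate norm, cut at about 30% in these data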; also: 0% is about no effect
Target sequence (P14416 whole entry, looked up): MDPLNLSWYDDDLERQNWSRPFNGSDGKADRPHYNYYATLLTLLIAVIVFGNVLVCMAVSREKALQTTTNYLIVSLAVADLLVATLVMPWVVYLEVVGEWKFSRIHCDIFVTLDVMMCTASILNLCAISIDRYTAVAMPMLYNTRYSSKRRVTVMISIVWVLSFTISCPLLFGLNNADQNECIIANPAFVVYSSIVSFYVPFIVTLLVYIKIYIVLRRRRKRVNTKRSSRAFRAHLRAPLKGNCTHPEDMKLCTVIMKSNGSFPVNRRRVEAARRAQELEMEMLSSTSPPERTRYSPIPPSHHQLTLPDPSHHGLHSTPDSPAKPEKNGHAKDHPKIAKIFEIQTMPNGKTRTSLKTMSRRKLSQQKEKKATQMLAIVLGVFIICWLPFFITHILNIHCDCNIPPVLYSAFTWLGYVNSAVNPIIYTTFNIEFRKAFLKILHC
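Potentiation of an EC20 dopamine calcium response is measured in a force-coupled, tetracycline-inducible Hek293 Trex D2 line. Compound-only kinetic reads over 180 s flag agonists before dopamine addition.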
D2 PAM-2: positive allosteric modulators of human D2 dopamine receptor; P14416; DiscoveRx D2 beta-arrestin cells, luminescence, 90 min; 100% = 57 uM dopamine signal; potentiation, % (test concentration not listed); 360,000 tested, 0.23% active; in the data active = potentiation above about 50%; inconclusive = mostly about 30% to 49%
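PathHunter D2 cells, attached overnight at 37 deg C, received compound in DMSO plus dopamine at EC20 (50 nM final) for 90 min at 37 deg C. Beta-arrestin recruitment was read as luminescence after 1 h with detection reagent at ambient temperature.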
D2 antag: antagonizes the human D2 dopamine receptor; inhibition, % at 10 µM; HEK293 TREx D2 cells, calcium flux, dopamine EC80; 340,000 tested, 2% active; P14416; AID 485344; in the data active = inhibition above about 30%; inactive = below that, where a call was filed; also: 0% is about no effect
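Tetracycline-induced HEK293 TREx cells expressing D2 receptor forced-coupled to calcium signalling, loaded with no-wash calcium dye. Compounds added and calcium flux read 180 s, then dopamine added at EC80 and read a further 180 s.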
D2 ag-1: agonists of human D2 dopamine receptor (beta-arrestin); P14416; activation, % (test concentration not listed); AID 624465; 360,000 tested, 0.084% active; DiscoveRx PathHunter D2 beta-arrestin, luminescence, 90 min; 100% = 57 uM dopamine signal; in the data active = activation above about 40%; inconclusive = between about 15% and that limit
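Agonist mode: compounds alone added to overnight-plated D2 PathHunter cells for 90 min at 37 C, with 57 uM final dopamine (EC100) defining full response. Beta-arrestin recruitment detected by chemiluminescent reagent, read after 1 h at ambient temperature.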
D2 ag-2: activates the human D2 dopamine receptor. P14416. 340,000 tested, 0.53% active. activation, % at 2 µM. HEK293 T-REx D2 cells, calcium flux agonist mode;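 active = activation over 3 SD above normal in the single-dose calcium agonist read, cut at about 30% in these data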; also: 0% is about no effect
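Tetracycline-induced HEK293 T-REx cells with force-coupled D2 receptor, plated overnight at 30 C, loaded with no-wash calcium dye. After a 10 s baseline, compound was pin-added and calcium flux read kinetically for 180 s; calcium rises flagged agonists.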
Numbers without * were called inactive; ? = inconclusive; nt = not tested or not shown; ! = not active in a repeat.

SMILES	D2 PAM-1	D2 PAM-2	D2 antag	D2 ag-1	D2 ag-2
C=CCNC(=O)c1ccccc1Cl	-2	-6	40*	0	0
O=C1c2cccc3c(O)ccc(c23)C(=O)N1Cc1ccco1	8	29	20	12	61*
Cc1nn(-c2ccccc2)c(C)c1NC(=O)COC(=O)[C@@H](NC(=O)c1ccccc1)C(C)C	-5	6	36*	-2	-1
COc1ccc(NC(=O)N(C)[C@H]2C[C@H]3c4[nH]c5ccc(-c6cccc(C)c6)cc5c4CCN3C[C@H]2[C@H](C)O)cc1	nt	-4	nt	-7	nt
Cc1cc(NC(=O)CSc2nnc(-c3ccccc3)c(-c3ccccc3)n2)no1	-7	-2	80*	1	-1
O=C(c1cccs1)N1CCN=C1SCc1ccc(Cl)cc1	-5	-4	27	-2	3
C#CCNC(=O)/C=C/c1ccc(C)cc1	4	-13	40*	-2	0
O=C(NCc1ccccc1CN1CCCC1)c1ccc(OCc2cscn2)cc1	-7	-3	35*	-2	1
Cc1c(Cl)cccc1NC(=O)N1CCN(C(=O)c2ccco2)CC1	-3	-4	-4	-4	31*
Oc1ccccc1Cn1c(-c2ccccc2O)nc2ccccc21	8	9	34*	2	0
O=C(Cc1ccccc1)c1c[nH]c(C(=O)O)c1	-1	-2	8	-5	0
Cc1ccc(C(=O)NC(=S)Nc2ccc3[nH]c(=O)[nH]c3c2)cc1	3	-12	46*	1	-1
O=C(Cn1c2[n+](c3ccc(C(F)(F)F)cc31)CCCCC2)c1cccc([N+](=O)[O-])c1	-22	-20	35*	-8	1
CNC[C@H](O)c1ccc(O)c(O)c1	-18	79*	25	63*	5
CC1CCCN(CCOCCOc2ccc(Cl)cc2Br)C1 (stereo unspecified)	-23	-6	83*	-4	1
CSc1nc(N)nc2c1ncn2CC(=O)NCCNc1ccc([N+](=O)[O-])cn1	nt	-3	nt	-2	nt
CCN(Cc1ccccc1)C1CCN(Cc2ccc(SC)cc2)CC1	nt	-13	nt	-2	nt
CC1CCCN(CCCNC(=O)c2coc3nc4ccccc4nc23)C1 (stereo unspecified)	-4	-31	33*	-3	0
O=C1c2ccccc2C(=O)N1Cc1ccco1	1	-17	-2	-1	0
COc1ccc(OC)c(N)c1	-9	61*	-21	2	-1
COc1ccc(-c2cc3c(=O)n(CC(=O)NCCCN4CCC(Cc5ccccc5)CC4)ncn3n2)cc1	-26	-56	89*	-5	0
CN(C)CCCN1c2ccccc2Sc2ccc3ccccc3c21	nt	-28	nt	-1	nt
Cc1ccc(N(CC(=O)NCCSc2nc3ccccc3s2)S(=O)(=O)c2ccccc2)c(C)c1	6	16	55*	1	1
COc1ccc(NC(=O)CCS(=O)(=O)c2nc(-c3ccc4c(c3)OCO4)cc(C(F)(F)F)n2)cc1	6	nt	nt	nt	1
c1ccc2oc(-c3csc(N4CCOCC4)n3)cc2c1	31*	-1	-7	-1	0
SMILES	D2 PAM-1	D2 PAM-2	D2 antag	D2 ag-1	D2 ag-2
COc1ccc(CC(=O)N/N=C(\C)c2cccc(NC(=O)C3CC3)c2)cc1	4	-18	-3	-3	-1
O=C1C(Cl)=C(NCc2cccnc2)C(=O)c2ccccc21	7	7	34*	?	0
CC(C)c1cccc(OCCN2CCCC2)c1	-23	-23	71*	6	1
Nc1nc(CN2CCN(C(=O)c3ccco3)CC2)nc(Nc2cccc(Cl)c2)n1	0	27	-19	?	38*
COC(=O)c1c(NC(=O)C(C)C)sc2c1C(C(=O)OC)CC2 (stereo unspecified)	47*	-7	0	-3	0
COc1ccc(CCNC(=O)CCS(=O)(=O)c2cc(Br)cc3c2N(C(C)=O)CC3)cc1OC	6	nt	nt	nt	0
CN(CC(=O)Nc1cccc(F)c1)CC(=O)N(C)CC(=O)Nc1ccccc1Br	7	-13	-10	1	-1
COc1ccc(NC(=O)Nc2nnc(-c3ccccc3F)s2)cc1	0	-3	41*	0	2
O=C(O)Cn1cc(/C=N/NC(=O)c2cc3cc(Br)ccc3o2)c2ccccc21	-21	-4	-22	2	0
COc1ccc(Cl)cc1NC(=O)C1CCN(C(=O)C2CC(=O)N(c3ccc(C)cc3)C2)CC1 (stereo unspecified)	-10	-2	37*	-3	1
CC(C)(C)OC(=O)N(CCc1ccccc1)Cc1cccc(OCc2cccc(NC(=O)C3CCCC3)c2)c1	nt	-3	nt	0	nt
CC(C)c1nnc(NC(=O)CCC(=O)Nc2ccc3cn[nH]c3c2)s1	-8	-17	61*	-3	0
CN[C@H]1C[C@H]2c3[nH]c4ccccc4c3CCN2C(=O)[C@H]1[C@H](C)O	nt	-1	nt	-10	nt
CC(=O)N1c2ccc(S(=O)(=O)NCCC(=O)NCCc3cccc(C)c3)cc2CC1C (stereo unspecified)	3	-12	-5	-2	0
COC(=O)c1ccc(CN2CCc3ccc(NC(=O)c4ccncc4)cc3C2)cc1	-13	-37	35*	3	1
CC1CCC(NC(=O)CCNS(=O)(=O)c2ccccc2)CC1 (stereo unspecified)	-8	2	12	-2	1
CCOC(=O)C1CCN(c2ncnc3c2nnn3C)CC1	10	nt	nt	nt	-2
COc1ccc2c(c1)-c1nc(/N=C/c3ccc(O)cc3)sc1CC2	-6	-15	45*	3	-1
CCCN(CCC)CCCNC(=S)Nc1ccc2nc3n(c(=O)c2c1)CCCCC3	-18	-22	-3	2	32*
Cc1ncc(C(=O)O)c(C(=O)O)c1N	35*	-18	-31	8	0
CC(C)c1nnc(NC(=O)CS(=O)(=O)Cc2ccccc2)s1	4	4	55*	5	0
COc1cccc(CCc2nnc(N)s2)c1	-6	-19	-8	-5	4
CCN(CC)S(=O)(=O)c1cc(NC(=O)c2ccc3c(c2)NC(=O)C(C)S3)ccc1C (stereo unspecified)	-5	3	-7	?	1
CCCCN(C)CCCNC(=O)C1CCN(c2nc3ccc(CC)cc3s2)CC1	19	nt	nt	nt	2
Cc1c(Br)c([N+](=O)[O-])nn1CC(=O)NC1CCCCCC1	1	-6	41*	-2	-2
COC(=O)[C@]1(CC(C)C)N[C@H](c2ccc(-c3ccc(Cl)c(Cl)c3)cc2)[C@@H]2C(=O)N(C)C(=O)[C@@H]21	10	-4	10	0	1
Cc1cc(C)c(S(=O)(=O)N2CCCC2=O)c(C)c1N(C)S(C)(=O)=O	-7	-2	38*	-3	1

High-throughput results: PubChem, National Center for Advancing Translational Sciences (NCATS)
